Compound activity: PubChem, National Center for Advancing Translational Sciences (NCATS)
Most compounds without a hit are left out; they make up all but 17% or so of the library.
HepG2 viability = HepG2 cytotoxicity, counter-screen for TGF-b inhibitors | Potency, µM (highest dose often 46.1 µM), without a hit: at the highest dose activity change, negative = cytotoxicity, usual class: cytotoxic | HepG2 CAGA-GFP viability, ATP luminescence, 18 h | 0.76% of 410,000 active
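CellTiter-Glo luminescence gave cytotoxicity after 18 hours at 37 degrees C. The cells were HepG2 CAGA-GFP in 1% FBS DMEM, stimulated with 500 pg/mL TGF-beta after compound addition. %Activity was normalised to no-cell wells (complete cell-killing) and DMSO (no toxicity), and curves were fitted and classified.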
HT1080 IDH1KD tx = HT-1080 IDH1 knockdown cell toxicity (counter line); Potency, µM (top dose mostly 46.1 µM), without a hit: at the highest dose activity, negative = toxicity, actives largely listed as cytotoxic; AID 686971; HT-1080 IDH1 knockdown viability, ATP luminescence, 48 h; 2% of 360,000 active;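 note: 0% = DMSO wells and -100% = cell-free medium wells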
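Assay cells: HT-1080 with IDH1 knockdown, 750 per well, RPMI/5% FBS. Exposure: 48 h at 37 °C following 2 h pre-incubation. Read: CellTiter-Glo luminescence; fitted concentration-response, curve class assigned.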
TGFb SMAD3 inh = blocks TGF-b signaling; HepG2 CAGA-GFP TGF-b/SMAD3 reporter, GFP fluorescence, 18 h; TGF-beta stimulated, 500 pg/mL final; Potency, µM (highest dose often 46.1 µM), for inactives: at the highest dose activity, negative = inhibition, most hits filed as inhibitors; 1.2% of 410,000 active; AID 588855; note: % is set by controls: 0 for no effect and ±100 for the full control effect; nearly all actives have a fitted effect of over 65% in size
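HEPG2 CAGA-GFP cells (1000/well, DMEM with 1% FBS) were pre-incubated 2 h at 37 degrees C, given compound by pin tool, then stimulated with TGF-beta at 500 pg/mL final for 18 h before per-cell GFP fluorescence imaging.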
HT1080-NT tox = kills 2HG-producing HT-1080-NT fibrosarcoma cells | HT-1080-NT fibrosarcoma viability, CellTiter-Glo ATP luminescence, 48 h | AID 686970 | Potency, µM (highest dose often 46.1 µM), for inactives: at the highest dose activity, negative = less viability, most hits filed as cytotoxic | 1.6% of 360,000 active;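 note: NT is the 2HG producing partner of a matched IDH1 knockdown line; 0% = DMSO-treated cells and -100% = media-only wells without cells; nearly all actives have a fitted effect of over 55% in size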
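HT-1080-NT; 750 cells/well; 5% FBS RPMI; 48 h compound, 37 degrees C; CellTiter-Glo luminescence; curve fitting and curve-class assignment.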
TDP1 cell CPT = growth inhibition of DT40 Tdp1-/-;hTDP1 cells with camptothecin (screen for TDP1 inhibitors) | chicken DT40 Tdp1-/-;hTDP1 cells + 20 nM CPT, ATP luminescence, 48 h | Potency, µM (highest dose often 46.2 µM), without a hit: at the highest dose activity change, negative = growth inhibition, actives largely listed as inhibitors | 12% of 420,000 active | AID 686979; note: % is set by controls: 0 for no effect and ±100 for the full control effect; nearly all actives have a fitted effect of over 55% in size
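Chicken DT40 Tdp1-/- cells complemented with human TDP1, 400 cells/well, exposed to compounds plus 20 nM camptothecin for at least 48 h at 37 C; viability read as ATP content by CellTiter-Glo luminescence.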
DT40 TDP1 no CPT = qHTS for Inhibitors of human tyrosyl-DNA phosphodiesterase 1 (TDP1): qHTS in cells in absence of CPT. 15% of 420,000 active. Potency, µM (titrated, usually from 46.2 µM), without a hit: top-dose activity change, negative = growth inhibition, actives largely listed as inhibitors. DT40 Tdp1-/- hTDP1 cells, no CPT, ATP luminescence, 48 h; note: % is set by controls: 0 for no effect and ±100 for the full control effect; nearly all actives have a fitted effect of over 55% in size
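DT40 Tdp1-/-;hTDP1 cells, no CPT (DMSO vehicle only), 400 cells/well; compounds pin-transferred; ≥48 hr, 37 °C; CellTiter-Glo 30 min RT dark, luminescence read.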
* hit, by the source's call; ? = inconclusive; . = no result given; [ ] = another dose, or the depositor's remark. Calls come from the whole dose curve; as a rule, active = well fitted curve in the direction sought with a large enough effect; inconclusive = small, poorly fitted or top-dose-only effect, or another doubt; inactive = no such curve, though single readings can be large; an effect the other way counts as inactive or inconclusive. Potency is the fitted concentration of half-maximal effect.

SMILES	HepG2 viability	HT1080 IDH1KD tx	TGFb SMAD3 inh	HT1080-NT tox	TDP1 cell CPT	DT40 TDP1 no CPT
COC(=O)[C@@]12C[C@@H](CC(=O)N3CCC(c4ccccc4)CC3)C(=O)N(Cc3ccco3)C1=CCC(C)(C)C2	.	-3%	.	-6%	?	?
CC1C(=O)Nc2ccc(S(=O)(=O)N3CCN(c4cccc(C(F)(F)F)c4)CC3)cc2NC1=O (stereo not drawn)	-2%	-21%	-21%	-8%	26µM*	-69%
COc1cccc(NC(=O)C2(C)CCN2C(=O)CCc2ccc(Cl)cc2Cl)c1 (stereo not drawn)	-33%	-18%	8%	-19%	?	?
O=C(NC1CCCC1)C(c1ccc(F)cc1)N(Cc1ccc(F)cc1)C(=O)CCl (stereo not drawn)	-36%	9%	-29%	8%	3.3µM*	4.6µM*
N/C(=N\c1nc2ccccc2o1)NC(=O)c1ccc(Cl)cc1	1%	2%	6%	1%	?	-5%
Cc1cc(C)nc(/N=C(\NC(=O)C(C)(C)C)Nc2ccccc2)n1	-32%	6%	0%	8%	18%	0%
O=C(NCc1ccncc1)C1CCCCC1	-15%	6%	-7%	2%	?	-27%
CCN(CC)C(=O)Nc1ccc(OCC(O)CNC(C)(C)C)c(C(C)=O)c1 (stereo not drawn)	.	.	.	.	2%	-10%
Cc1ccc(S(=O)(=O)NC(=O)C2(C)CCN2C(=O)Cc2ccc(-c3ccccc3)cc2)nc1 (stereo not drawn)	1%	22%	6%	1%	5%	3%
CCOP(=O)(OCC)C(Nc1ccccc1)c1ccc2c(c1)OCO2 (stereo not drawn)	11%	5%	-10%	-8%	13µM*	?
CCOC(=O)C1=CCN(S(=O)(=O)c2ccc(F)cc2)C1c1ccc(F)cc1 (stereo not drawn)	.	-3%	.	-1%	?	15µM*
CCN1/C(=C/C(=O)c2ccco2)Sc2ccccc21	1%	0%	-2%	-13%	-19%	-5%
COc1ccc(/C(C)=N/NC(=O)c2cccc(S(=O)(=O)N3CCCC3)c2)c(O)c1	-3%	?	-23%	?	5.2µM*	2.9µM*
C=Cc1ccc(Cn2c(=O)n(-c3cccc(Cl)c3)c(=O)c3c4c(sc32)CN(C(C)=O)CC4)cc1	-20%	.	-26%	.	?	?
Cn1cc(S(=O)(=O)c2ccccc2)c(=O)c2cc(Cl)ccc21	3%	4%	14%	29%	16µM*	?
CCc1ccc(NC(=S)NCC2CCCN2CC)cc1 (stereo not drawn)	1%	5%	5%	6%	2%	-20%
CC(C)(C)Nc1nc(Cl)nc(NCc2ccccc2)n1	-20%	-1%	13%	0%	18µM*	?
CCCCCC(=O)/C=C/C=C\CCCCCCCC(=O)O	.	.	.	.	3%[0.628 µM]	3%[0.628 µM]
CCOc1cc(/C=C2/C(=O)ON=C2C)cc(Br)c1O	3%	6%	-5%	-1%	?	?
CCOc1cc(C(=O)N2CCC(CC3CC(c4ccc(Cl)cc4)=NO3)(C(=O)NCC3CCCCC3)CC2)cc(OCC)c1OCC (stereo not drawn)	11%	1%	?	-1%	23µM*	18µM*
COc1ccc(CCNC(=O)CCn2cccc2)cc1OC	-27%	5%	19%	17%	7%	-8%
O=C(NC1CCCC1)c1cccc2c1C(=O)c1ccc(N3CCCCC3)cc1S2(=O)=O	-14%	-7%	-15%	3%	?	?
O=C(Cc1csc2ccccc12)NCc1cccc(Br)c1	-13%	.	-2%	.	16µM*	21µM*
Fc1cccc(/C=N/NC(=S)Nc2ccccc2Cl)c1	-16%	?	?	?	6.5µM*	2.6µM*
Cc1cc(C(=O)OC(C)C(=O)NC2CCCCC2C)c2ccccc2n1 (stereo not drawn)	0%	-2%	3%	4%	-25%	-25%
SMILES	HepG2 viability	HT1080 IDH1KD tx	TGFb SMAD3 inh	HT1080-NT tox	TDP1 cell CPT	DT40 TDP1 no CPT
CCOC(=O)c1cnc2ccc(C)cc2c1NCCc1ccc(OC)c(OC)c1	-51%	.	11µM*	.	15µM*	15µM*
CC1CN(C(=O)CNC(=O)Cc2cccc3ccccc23)CC(C)O1 (stereo not drawn)	-5%	2%	8%	5%	-17%	25%
COc1ccccc1N1CCN(C(=O)C(C)N(c2ccc(C)c(C)c2)S(C)(=O)=O)CC1 (stereo not drawn)	-14%	-2%	-6%	1%	15µM*	?
Cc1c(C(=O)N2CCCC2)oc2c1-c1nn(CC(=O)NCCCN3CCCCC3)cc1CC2	-3%	10%	1%	1%	-2%	2%
O=C1Nc2ccccc2C(=O)N2CCC[C@@H]12	.	.	.	.	-9%[9.04 µM]	-5%[9.04 µM]
Cc1cc(N2CCN(C)CC2)nc2ccc(NC(=O)c3ccc(Br)o3)cc12	-24%	?	48%	?	?	18µM*
CC(=O)c1ccc(OCC(=O)NC(=O)NC2CCCCC2)cc1	3%	-2%	-17%	-10%	23µM*	16µM*
CC(C)CCN1CCC[C@]2(N[C@H](c3ccc(C(F)(F)F)cc3)[C@@H]3C(=O)N(Cc4ccccc4)C(=O)[C@@H]32)C1=O	-35%	-14%	-25%	-1%	18µM*	16µM*
CCOc1ccc(CNC(=O)Cc2ccc(NC(=O)N3CCSc4ncccc43)cc2)cc1	-2%	.	0%	.	16µM*	16µM*
COc1cccc(CNC(=O)COC(=O)c2nc(Cl)c(Cl)c(Cl)c2Cl)c1	-23%	-28%	?	?	0.0082µM*	?
NC(=O)Cn1c(=O)n(CCCCCC(=O)NCc2ccc3c(c2)OCO3)c(=O)c2sccc21	9%	.	-9%	.	-14%	-12%
CC(C)n1cc(CN2CCC(C(=O)Nc3cccc(-c4cscn4)c3)CC2)cn1	-4%	-18%	8%	-2%	-15%	-2%
COc1ccc(-c2noc(CCCC(=O)NCc3ccco3)n2)cc1OC	-4%	6%	0%	7%	-1%	?
Cc1cc(NC(=O)c2ccco2)c(=O)n(Cc2cccc(C(F)(F)F)c2)c1	-49%	-13%	8%	-1%	-26%	-19%
CC(C)(C)NC(=O)C(c1ccc(-c2ccccc2)cc1)n1c(=O)c(-c2cc3ccccc3[nH]2)nc2ccccc21 (stereo not drawn)	.	-16%	.	2%	?	15µM*
CC(C)N1CC2(CC(c3ccccc3F)=NO2)CN1C(=O)c1ccc(C(C)(C)C)cc1 (stereo not drawn)	-9%	-9%	?	-7%	23µM*	10µM*
Cc1nn(C)cc1CN1CCCC(C(=O)c2ccc(-c3ccccc3)cc2)C1 (stereo not drawn)	-46%	?	-8%	?	?	21µM*
COc1ccc(/C=C/C(=O)NC(=S)NNC(=O)Cc2cccs2)cc1	-7%	16µM*	?	15µM*	21µM*	?
CC(=O)Nc1nonc1-c1nnc(SCc2cccc(Br)c2)n1C	3%	.	-1%	.	16µM*	18µM*
